Test results: PubChem BioAssay AID372 (MTDP, 2006)
The campaign covered roughly 100,000 compounds. About 770 (0.77%) were called active. The entries come from a sample that favours actives as a whole. Unmarked numbers belong to inactive results. Rule as the data show it: active = inhibition above about 50%; inactive = the rest.

Target: Gag-Pol polyprotein (Human immunodeficiency virus type 1 group M subtype B (isolate HXB2)) (UniProt P04585)
Assay: RNase H inhibition, HIV 1 Gag Pol polyprotein, FRET biochemical assay, screening (AID 372)
Details: HIV-1 RT RNase H, FRET RNA/DNA substrate fluorescence; at 10 µM; hits give high values

Row | Structure (SMILES) | inhibition
1 | COc1ccc(-n2nnnc2C(=Cc2ccc(N(C)C)cc2)c2nnnn2-c2ccc(OC)cc2)cc1 | 9%
2 | Cc1ccc2nc(-c3ccc(NC(=S)NC(=O)c4ccc([N+](=O)[O-])cc4)cc3)oc2c1 | 50% (active)
3 | Cc1ccc(-c2nc3ccccc3s2)cc1NC(=O)c1cc(I)ccc1Cl | 15%
4 | COc1ccc2oc(=O)c(C(=O)Nc3cccc(Cl)c3)cc2c1 | 5%
5 | Cc1sc(NC(=O)c2cc(Cl)ccc2Cl)c(C#N)c1C | 4%
6 | COc1cc(NC(=O)c2ccc(Cl)cc2Cl)ccc1NC(=O)c1cc2ccccc2o1 | 21%
7 | CCc1ccc(OCC(=O)Nc2ccc3c(c2)C(=O)c2ccccc2C3=O)cc1 | 27%
8 | C/C(=N\Nc1cc(-c2ccccc2)nc(-c2ccccc2)n1)c1ccc([N+](=O)[O-])cc1 | 3%
9 | O=C(N/N=C/c1ccc(F)cc1)c1cc(-c2ccc3ccccc3c2)n[nH]1 | 17%
10 | COC(=O)CSc1nc(N)c(C#N)c(-c2ccc(OC)cc2)c1C#N | 4%
11 | Cc1ccc(OCCCCNC(C)(C)C)c(C)c1 | 2%
12 | OCc1ccc(-c2cccc(Cl)c2)o1 | 28%
13 | O=C(Nc1ccc(Cl)c(Cl)c1)OCCOc1ccccc1Cl | 48%
14 | O=C(O)/C=C\C(=O)Nc1ccc(N2CCOCC2)c(C(=O)O)c1 | 5%
15 | COc1ccccc1N1CCN(C(=O)Cc2ccc(Cl)cc2)CC1 | 5%
16 | COc1ccc(C(=O)Nc2ccc3nn(-c4ccc(C)c(Cl)c4)nc3c2)cc1[N+](=O)[O-] | 53% (active)
17 | Fc1cccc(-c2nnc(SC(c3ccccc3)c3ccccc3)n2-c2ccccc2)c1 | 13%
18 | COc1ccc(OC)c(N2C(=O)C(Cl)=C(N3CCCCC3)C2=O)c1 | 14%
19 | CC1=NN(c2nc(-c3ccc(F)cc3)cs2)C(=O)/C1=C\c1ccc(O)cc1 | 45%
20 | COc1ccc(/C=C2/C(=O)NC(=O)N(Cc3ccco3)C2=O)cc1C | 12%
21 | CN(C)c1ccc(/C=C(\C#N)c2nc(-c3ccc4c(c3)OCO4)cs2)cc1 | 16%
22 | CC(=O)c1cccc(NC(=S)NC(=O)c2ccc(C)cc2)c1 | 17%

Row | Structure (SMILES) | inhibition
23 | COc1cccc(/C=C2/SC(=S)N(CCC(=O)Nc3nnc(C)s3)C2=O)c1 | 7%
24 | COc1cccc(/C=C2/SC(=O)N(CNc3ccc(Br)cc3C)C2=O)c1 | 58% (active)
25 | CC(=O)c1cccc(NC(=O)CC2S/C(=N\N=C(/C)c3ccc(Cl)cc3)NC2=O)c1 (configuration not stated) | 13%
26 | COc1cc(/C=C(\C#N)c2nc3ccccc3s2)cc(OC)c1O | 54% (active)
27 | N#C/C(=C\C=C\c1ccccc1[N+](=O)[O-])c1nc(-c2cc3cc([N+](=O)[O-])ccc3oc2=O)cs1 | 6%
28 | S=C(NCc1ccccc1)N/N=C/c1cccc(OCc2ccccc2)c1 | 12%
29 | Cc1ccc(-c2n[nH]c(=S)n2/N=C/c2cc(Br)ccc2O)cc1 | 15%
30 | Cc1ccc(C)c(N(CC(=O)Nc2c(C)n(C)n(-c3ccccc3)c2=O)S(=O)(=O)c2ccccc2)c1 | 3%
31 | CCOc1ccc(NC(=S)NC(=O)/C=C/c2ccc(F)cc2)c([N+](=O)[O-])c1 | 84% (active)
32 | CC(=O)Nc1ccc2nn(-c3ccc(F)cc3)nc2c1 | 4%
33 | COc1ccc(NC(=O)C(=O)NCc2ccc(Cl)cc2)cc1 | 52% (active)
34 | CC1(C)Cc2cc3c(=O)[nH]c(=S)[nH]c3nc2CO1 | 0%
35 | NC(N)=NS(=O)(=O)c1ccc(NC(=S)Nc2ccccc2)cc1 | 6%
36 | COc1ccc(-c2ccc(/C=N/n3cnnc3)o2)c([N+](=O)[O-])c1 | 14%
37 | CCC(C)OC(=O)C1=C(C)NC2=C(C(=O)CC(c3ccc(Cl)cc3)C2)C1c1ccc(OC(C)=O)cc1 (configuration not stated) | 11%
38 | O=C(COc1cccc(Br)c1)N/N=C/c1ccc(Cl)cc1 | 7%
39 | CCOC(=O)c1sc(NC(=O)/C=C/c2cccc([N+](=O)[O-])c2)nc1C | 6%
40 | Cc1ccc(S(=O)(=O)c2nc(N)sc2Cl)cc1 | 30%
41 | O=C(/C=C/c1ccc2c(c1)OCO2)Nc1ccccn1 | 6%
42 | Cc1cccc(OCCCOc2cccc(/C=c3\sc4nc5ccccc5n4c3=O)c2)c1 | 3%
43 | CCCOc1ccc(/C=C2/C(=O)NC(=O)N2C(C)=O)cc1OC | 0%
44 | O=C1NC(=S)S/C1=C/c1cccc(OCc2ccccc2Cl)c1 | 42%

Row | Structure (SMILES) | inhibition
45 | COc1ccc(/C=C2/C(=O)NC(=O)N(Cc3ccco3)C2=O)c2ccccc12 | 48%
46 | COc1ccccc1NC(=O)Cc1ccc(F)cc1F | 0%
47 | COc1cccc(NC(=O)c2ccc(CN(c3ccc(C)c(C)c3)S(C)(=O)=O)cc2)c1 | 3%
48 | COc1ccc2ccccc2c1C=Nc1ccc(C)cc1O | 27%
49 | CCN1C(=O)/C(=C2\SC(=O)N(Cc3ccccc3)C2=O)c2ccccc21 | 59% (active)
50 | Cc1nc2cc(-c3ccc(I)cc3)[nH]n2c(=O)c1C | 0%
51 | O=C(COc1ccccc1)Nc1ccc2oc(-c3ccc(Cl)cc3)nc2c1 | 49%
52 | CC1=NN(c2ccccc2)C(=O)C1C(c1ccccc1)C(C#N)C#N (configuration not stated) | 54% (active)
53 | O=S(=O)(Oc1ccccc1/C=N/NC(=S)Nc1ccccc1)c1ccccc1 | 52% (active)
54 | O=C1c2cccc3c([N+](=O)[O-])ccc(c23)C(=O)N1c1ccc(O)cc1 | 13%
55 | COc1cc(/C=c2/sc3nc4c(C)c(C)ccc4n3c2=O)cc(OC)c1OC(C)=O | 8%
56 | O=C(O)/C=C\C(=O)N/N=C/c1ccccc1 | 4%
57 | C=CCn1c(CCCN2C(=O)c3cccc4cccc(c34)C2=O)nnc1SC/C=C/c1ccccc1 | 8%
58 | CCOc1ccc(-c2nc3cc(NC(=S)NC(=O)c4ccccc4C)ccc3o2)cc1 | 61% (active)
59 | COc1ccccc1OCCOC(=O)Nc1ccc(Cl)c(Cl)c1 | 10%
60 | CC1=NN(c2ccccc2)C(=O)C1C(c1ccc([N+](=O)[O-])cc1)C1C(=O)N(c2ccccc2)N=C1C (configuration not stated) | 4%
61 | COc1ccc(CNC(=O)N2CCOCC2)cc1 | 20%
62 | c1ccc(N2N=C(c3cccs3)CC2c2cccs2)cc1 (configuration not stated) | 6%
63 | COc1ccccc1CC(=O)Nc1cccc(Br)c1 | 67% (active)
64 | Cc1cccc(C)c1OCCOc1ccccc1/C=C1\SC(=S)N(C)C1=O | 13%
65 | O=C(COc1ccc(Br)cc1)Nc1cccc(-c2nc3cc(Cl)ccc3o2)c1 | 12%
66 | O=C(NC(=S)Nc1ccc(O)c(-c2nc3ccccc3s2)c1)c1ccc(Cl)cc1 | 54% (active)

Row | Structure (SMILES) | inhibition
67 | O=C(COc1ccc(/C=N/NS(=O)(=O)c2ccccc2)cc1)Nc1ccc(F)cc1 | 4%
68 | Cc1ccc(-c2cc(=O)c3cc(C)ccc3o2)cc1 | 11%
69 | O=[N+]([O-])c1ccccc1S(=O)(=O)Nc1ccc(S(=O)(=O)N2CCCCC2)cc1 | 0%
70 | O=[N+]([O-])c1ccc2c(c1)C(C#Cc1ccccc1)C1CCCCC1(N1CCOCC1)O2 (configuration not stated) | 57% (active)
71 | Cc1ccc(C2=C/C(=C\c3cc([N+](=O)[O-])ccc3Cl)C(=O)O2)cc1 | 43%
72 | COc1ccc(/C=C2\SC(N)=NC2=O)cc1OC(=O)c1cccc2ccccc12 | 53% (active)
73 | COc1ccc(NC(=O)/C(C#N)=C/c2cn(CC(=O)Nc3ccccc3)c3ccccc23)cc1 | 59% (active)
74 | Cc1ccc(C)n1-c1ccc(C(=O)O)c(O)c1 | 99% (active)
75 | O=C(NC(=S)Nc1cccc(C(F)(F)F)c1)c1ccc(-c2ccc(Cl)cc2)o1 | 10%
76 | CCN1CCN(CC(=O)N/N=C/c2ccccc2)CC1 | 8%
77 | Cc1ccc(-c2nc3cc(Cl)ccc3o2)cc1NC(=O)c1cccc([N+](=O)[O-])c1 | 57% (active)
78 | CCC1CCc2c(sc(NC(=O)c3cc([N+](=O)[O-])ccc3Cl)c2C(N)=O)C1 (configuration not stated) | 14%
79 | CCOC(=O)C1=C(C)N=c2s/c(=C\c3ccc(-c4cc(Cl)ccc4Cl)o3)c(=O)n2C1c1ccc(OC)cc1 (configuration not stated) | 50% (active)
80 | CC(c1ccccc1)c1nnc(NC(=O)Nc2ccc(Cl)cc2Cl)s1 (configuration not stated) | 36%
81 | O=C1NC(=S)S/C1=C/c1cc(Br)ccc1O | 24%
82 | O=C(COc1ccccc1Br)Nc1ccc(Cl)c(Cl)c1 | 20%
83 | Cc1ccc(C)n1-c1ccc(OCC(=O)O)cc1 | 54% (active)
84 | O=C1NC(=O)N(c2ccccc2)C(=O)/C1=C\c1ccc(-c2ccc([N+](=O)[O-])cc2)o1 | 7%
85 | S=C(NCc1ccccc1)N/N=C/c1ccco1 | 22%
86 | O=[N+]([O-])c1ccc(NCCCNS(=O)(=O)c2ccc(Cl)cc2)cc1 | 8%
87 | NC(=O)c1cnn2c1NC(c1ccco1)CC2C(F)(F)F (configuration not stated) | 0%
88 | COc1ccc(C(=O)Nc2ccc(Cc3ccncc3)cc2)cc1OC | 6%

Row | Structure (SMILES) | inhibition
89 | Cc1nc(/N=C/c2ccc(Br)cc2)sc1C | 8%
90 | Cc1ccc2nc(-c3ccc(NC(=S)NC(=O)c4ccc(C)c(C)c4)cc3)oc2c1 | 18%
91 | CCOc1ccc(N(CC(=O)Nc2cccc(C(C)=O)c2)S(C)(=O)=O)cc1 | 51% (active)
92 | CC(=O)Nc1ccc(NS(=O)(=O)c2ccc(C)cc2C)cc1 | 2%
93 | CC1=C(C(=O)Nc2ccc(C)c(Cl)c2)C(c2cccc([N+](=O)[O-])c2)NC(=O)N1 (configuration not stated) | 6%
94 | O=C1C2C3C=CC(CC3)C2C(=O)N1/N=C/c1ccc(O)cc1 (configuration not stated) | 0%
95 | COc1ccccc1/C=C(\C#N)C(N)=O | 0%
96 | CC(Oc1ccc(/C=C2/SC(=O)NC2=O)cc1)C(=O)O (configuration not stated) | 10%
97 | CCOC(=O)C1=C(C)NC(=S)NC1c1ccc(Cl)c(Cl)c1 (configuration not stated) | 7%
98 | CCc1ccc(OCCCCCCN2CCOCC2)cc1 | 8%
99 | COc1ccc(/C=C2\SC(=S)N(c3cccc(F)c3)C2=O)cc1O | 7%
100 | COc1ccc(O)c(CN2CCCCC2)c1 | 4%
101 | O=C1NC(=S)N(c2ccccc2)C(=O)/C1=C/c1cccn1-c1ccccc1 | 10%
102 | O=C(NC(=S)Nc1cc(-c2nc3ccccc3s2)ccc1Cl)c1ccc(Cl)cc1 | 33%
103 | S=c1[nH]c2ccccc2n1CCOc1ccccc1 | 30%
104 | COc1ccc(C)cc1NC(=O)C(=O)NCc1ccc(C)cc1 | 5%
105 | Cc1ccc2c(c1)N(C(=O)CN1C(=O)c3ccccc3C1=O)C(C)(C)c1ssc(=S)c1-2 | 10%
106 | Cc1ccc(N=Cc2cc(Br)cc(Br)c2O)c(C)c1 | 4%
107 | O=C(O)c1c(-c2ccccc2)oc2ccc(OCc3ccccc3)cc12 | 0%
